# Source: PubChem BioAssay
# FLuc inh = blocks purified firefly luciferase enzyme activity; 76,000 tested, 2.5% active; Potency, µM (top dose mostly 115 µM), actives largely listed as inhibitors; purified P. pyralis luciferase, luminescence, biochemical; AID 1347043; also: % is scaled to controls: 0 for no effect and ±100 for the full control effect; nearly all actives have a fitted effect of over 65% in size
# Target sequence (P08659 whole entry, looked up): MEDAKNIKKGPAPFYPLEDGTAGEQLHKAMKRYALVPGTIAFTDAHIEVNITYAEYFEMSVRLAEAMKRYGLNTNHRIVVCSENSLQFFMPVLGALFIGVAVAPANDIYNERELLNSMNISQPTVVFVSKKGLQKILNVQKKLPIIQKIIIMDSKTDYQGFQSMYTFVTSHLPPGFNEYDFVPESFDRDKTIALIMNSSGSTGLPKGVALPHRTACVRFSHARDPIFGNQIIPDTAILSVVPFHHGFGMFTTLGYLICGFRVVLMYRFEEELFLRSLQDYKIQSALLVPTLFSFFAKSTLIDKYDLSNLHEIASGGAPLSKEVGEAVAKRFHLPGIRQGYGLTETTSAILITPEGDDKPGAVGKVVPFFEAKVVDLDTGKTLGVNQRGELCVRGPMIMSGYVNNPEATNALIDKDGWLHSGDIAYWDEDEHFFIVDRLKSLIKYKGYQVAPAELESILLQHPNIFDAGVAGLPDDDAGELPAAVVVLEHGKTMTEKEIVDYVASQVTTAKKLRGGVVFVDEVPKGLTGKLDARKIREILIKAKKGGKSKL
#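 Luminescence read by CCD imager after adding enzyme (10nM final) to wells holding compound, titrated in qHTS. Substrates 10uM each D-luciferin and ATP; buffer 50mM Tris acetate pH 7.5, 10mM Mg acetate, Tween-20, BSA.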
# NIH3T3 tox = kills NIH 3T3 cells; NIH 3T3 viability, CellTiter-Glo ATP luminescence, 48-72 h; Potency, µM (titrated, usually from 96.7 µM), inactives show top-dose activity change, negative = cytotoxicity, usual class: inhibitors; 94,000 tested, 4.3% active; AID 1345082; also: % is scaled to controls: 0 for no effect and ±100 for the full control effect; nearly all actives have a fitted effect of over 55% in size
#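 ATP-dependent luminescence (CellTiter-Glo) served as the viability signal for NIH 3T3 cells treated with compound for 48 or 72 hr at 37 °C.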
# HEK cytotox = HEK 293 cell cytotoxicity; AID 1345083; HEK 293 viability, ATP luminescence (CellTiter-Glo), 48-72 h; 94,000 tested, 6.6% active; Potency, µM (doses to about 115 µM), without a hit: top-dose activity change, negative = cytotoxicity, hits mostly inhibitors; also: % is scaled to controls: 0 for no effect and ±100 for the full control effect; nearly all actives have a fitted effect of over 60% in size
#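 CellTiter-Glo luminescence (cellular ATP) was read after 48 or 72 hr of compound exposure at 37 degree Celsius. Cells were HEK 293 plated at 250 cells/well.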
# NPR1 antag = blocks ANP-stimulated signaling of human Npr1 receptor. P16066. HEK293 hNpr1 GloSensor cGMP, ANP-stimulated luminescence. Potency, µM (highest dose often 46.3 µM), inactives show at the highest dose activity change, negative = inhibition, usual class: inhibitors. 76,000 tested, 1.6% active. AID 1347048; calls by dose curve; also: % is scaled to controls: 0 for no effect and ±100 for the full control effect; nearly all actives have a fitted effect of over 60% in size
#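 HEK293 cells stably expressing human Npr1 and cGMP GloSensor pGS-40F, loaded 2 h with 2% GloSensor reagent, given compound 30 min at room temperature. Luminescence read before and 20 min after 0.1 nM hNppA.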
# Npr1 antag conf = confirmation of human Npr1 natriuretic peptide receptor antagonists | shares compounds with NPR1 antag | HEK293 hNpr1 cGMP GloSensor luminescence, ANP-stimulated | Potency, µM (top dose mostly 57.6 µM), for inactives: at the highest dose activity change, negative = inhibition, usual class: inhibitors | 1,400 tested, 76% active | AID 1347044; calls by dose curve; also: nearly all actives have a fitted effect of over 70% in size
# NPR2 antag = selectivity test of Npr1 antagonists against human Npr2 | shares compounds with NPR1 antag | HEK293 hNpr2 GloSensor cGMP luminescence, CNP-stimulated | Potency, µM (top dose mostly 57.6 µM), without a hit: at the highest dose activity change, negative = inhibition, hits mostly inhibitors | 1,400 tested, 67% active | AID 1347046; calls by dose curve; also: nearly all actives have a fitted effect of over 70% in size
# FLuc counter = counter-screen for Npr1 antagonists: firefly luciferase inhibitors; Potency, µM (series often up to 57.6 µM), inactives show top-dose activity change, negative = inhibition, actives largely listed as inhibitors; shares compounds with NPR1 antag; purified FLuc enzyme, luminescence, Km substrate; 1,400 tested, 0.7% active; also: 0% is about no effect
# GloSensor cGMP = reduces cGMP signal in GloSensor control cells. shares compounds with NPR1 antag. 1,400 tested, 69% active. AID 1347051. HEK293 GloSensor cGMP, SNP-stimulated, luminescence. Potency, µM (series often up to 57.6 µM), for inactives: at the top dose activity change, negative = inhibition, hits mostly inhibitors; calls by dose curve; also: % is scaled to controls: 0 for no effect and ±100 for the full control effect; nearly all actives have a fitted effect of over 70% in size
# * hit, by the source's call; i = inactive; ? = inconclusive; . = no result shown; [ ] = another dose, or the depositor's remark. The list is not random: actives were taken first. Their share in the collection is about 11%. Unless noted, calls follow the shape of the dose curve; as a rule, active = well fitted curve in the direction sought with a large enough effect; inconclusive = small, poorly fitted or top-dose-only effect, or another doubt; inactive = no such curve, though single readings can be large; an effect the other way counts as inactive or inconclusive. Potency is read from the fitted curve at half-maximal effect.
SMILES,FLuc inh,NIH3T3 tox,HEK cytotox,NPR1 antag,Npr1 antag conf,NPR2 antag,FLuc counter,GloSensor cGMP
Cc1cn2nnc(C(=O)N3CCC(C(=O)Nc4ccc(C)c(Cl)c4)CC3)c2c(=O)[nH]1,i,-6%,12%,12%,.,.,.,.
CC1CCN(C(=O)[C@@H](C)C2CC[C@@]3(C)CC[C@H](NC(=O)c4cncnc4)[C@@H](C)[C@@H]3[C@H]2O)CC1 (stereo partly specified),i,-1%,i,1%,.,.,.,.
CN(Cc1cccnc1)c1ccc2ncc(Nc3ccc(C(F)(F)F)cc3)n2n1,i,?,45µM*,25µM*,22µM*,31µM*,2%[86.2 µM],22µM*
COc1ccc(CNC(=O)c2ccc(Cn3ccn4nc5c(c4c3=O)CCCC5)cc2)cc1,i,?,20µM*,11µM*,27µM*,27µM*,1%,27µM*
Cc1ccccc1CN1Cc2nc(NCc3cccc(F)c3)ccc2OCC1=O,i,79µM*,?,?,40µM*,35µM*,0%[86.2 µM],40µM*
O=C(Cc1cccc(Cl)c1)NCCNC(=O)c1ccc(-c2cncnc2)cc1,.,-21%,-20%,.,.,.,.,.
COc1ccc(C(=O)N2CCC(Cc3nc(-c4ccccc4)no3)CC2)cc1F,i,?,?,3.2µM*,3.1µM*,3.1µM*,-17%,3.1µM*
CCOc1ccccc1C1NC(=O)N(CC(=O)Nc2ccc(F)cc2)C2=C1C(=O)OC2 (stereo unspecified),i,?,-18%,-12%,.,.,.,.
Cc1nn(Cc2ccccc2)c(C)c1[C@@H]1C=C[C@@H](NC(=O)CCC(=O)O)C1,i,-36%[174 µM],-10%[172 µM],-9%[70.6 µM],.,.,.,.
COC(=O)N1CCCN(c2ccc3nnc(C)n3n2)CC1,.,-27%[138 µM],-3%[172 µM],.,.,.,.,.
COc1ccc(C2Cn3nnc(C(=O)N4CCN(C(=O)c5cccc(C)c5)CC4)c3CO2)cc1 (stereo unspecified),i,?,8.9µM*,14µM*,19µM*,22µM*,5%,14µM*
COCc1cc(N2CCc3onc(-c4cccc5ccccc45)c3C2)ncn1,i,?,35µM*,13µM*,22µM*,?,0%,24µM*
CC(=O)c1cccc(NC(=O)O[C@@H]2CO[C@H]3[C@@H]2OC[C@@H]3NC(=S)NC2CCCCC2)c1,i,?,?,18µM*,24µM*,24µM*,0%,?
CC(=O)Nc1ccc(CN2CCCC23Cc2ccccc2CN(C(C)=O)C3)cc1 (stereo unspecified),.,-29%,?,.,.,.,.,.
COc1cc(F)cc(-c2ncc3c(n2)OCCN(Cc2ccc(F)cc2F)C3=O)c1,i,?,?,?,.,.,.,.
Cc1ccc(-n2ncc3c2CCCC3NC(=O)c2cc(C(C)C)no2)cc1C (stereo unspecified),i,?,?,14µM*,17µM*,17µM*,-7%,12µM*
COCCNC(=O)c1ccc2c(c1)C1(CCN(C)C1)CN2Cc1csc(C)n1 (stereo unspecified),i,?,-13%[172 µM],2%[70.6 µM],.,.,.,.
COc1cc(Cl)ccc1C(=O)N1CCC(Cc2nc(-c3ccc(F)cc3)no2)CC1,i,11µM*,?,5.6µM*,4.8µM*,6.1µM*,1%,6.9µM*
CCC(O)C(=O)N1CCc2onc(-c3ccc(-c4ccccc4)cc3)c2C1 (stereo unspecified),i,?,?,11µM*,24µM*,24µM*,?,24µM*
Cc1ccccc1-c1cnc2[nH]cc(CC(=O)NC3CC3)c2c1,i,?,?,14µM*,13µM*,18µM*,13%[86.2 µM],13µM*
CNC(=O)C1CCCN(Cc2cccc(-c3ccccc3OC)c2)C1 (stereo unspecified),.,-25%,?,.,.,.,.,.
COc1cccc(C(=O)NCCNC(=O)c2cccc(-c3ccc(C(F)(F)F)cc3)c2)c1,.,-31%,-21%,.,.,.,.,.
Cc1noc(-c2ccc(C(C)(C)C)cc2)c1C(=O)NCc1cc(F)cc(F)c1,i,-23%,?,2%,.,.,.,.
O=C(NCc1cccc(F)c1)C1CCCN1Cc1ccc(-c2cncnc2)cc1 (stereo unspecified),.,-18%,?,.,.,.,.,.
O=C(Oc1ccccc1)N1CCC(Oc2cnc3c(ccn3-c3cncnc3)c2)CC1,i,?,56µM*,35µM*,40µM*,40µM*,4%[86.2 µM],40µM*
SMILES,FLuc inh,NIH3T3 tox,HEK cytotox,NPR1 antag,Npr1 antag conf,NPR2 antag,FLuc counter,GloSensor cGMP
O=C(NCCc1ccccn1)c1cc2n(n1)CC(c1ccc(Br)cc1)OC2 (stereo unspecified),i,?,?,11µM*,22µM*,24µM*,-13%,24µM*
Cc1[nH]nc2c1C(c1ccccc1)C(C#N)=C(N)O2 (stereo unspecified),i,-5%,-2%,3%,.,.,.,.
CCN1c2cc(C(=O)Nc3cccc(F)c3)ccc2C(=O)N2CCCCCC21 (stereo unspecified),i,?,?,-2%,.,.,.,.
COCc1nc(-c2ccc(OC3CN(C(=O)NCc4ccccc4)C3)cc2)no1,i,-28%,?,?,.,.,.,.
CC(C)CN[C@H]1CO[C@H]2[C@@H]1OC[C@@H]2Nc1nccc(-c2cccs2)n1,i,?,?,25µM*,40µM*,?,4%[86.2 µM],31µM*
Cc1cc(=O)n(CC(=O)Nc2cccc(Cl)c2)c(N2CCc3ccccc3C2)n1,i,14µM*,?,20µM*,-30%,-23%,1%,?
COc1ccc(NC(=O)c2ccc3c(c2)NC(C)(CNc2ccccc2)CO3)cn1 (stereo unspecified),i,?,45µM*,35µM*,40µM*,?,-27%[86.2 µM],?
Cc1cccc(C(=O)N2CCC(n3c(C)nn(C)c3=O)CC2)c1,.,-22%,2%,.,.,.,.,.
CCc1ccc(C(=O)N2CCC(c3n[nH]c(=O)n3Cc3ccc(C)cc3)CC2)cc1,i,?,?,-5%,.,.,.,.
Cn1nccc1C(=O)N1CCCN(CCc2ccccc2)c2ccccc21,i,?,?,?,19µM*,14µM*,-1%,-29%
Cn1cccc1CN1CCC2(CC1)CC(=O)c1ccccc1O2,?,?,?,-28%[70.6 µM],.,.,.,.
Cc1oc(C(O)c2ccccc2F)nc1C(=O)Nc1ccccc1C(N)=O (stereo unspecified),i,?,?,25µM*,31µM*,35µM*,3%[86.2 µM],35µM*
